Measurements published in PubChem BioAssay AID504850 (National Center for Advancing Translational Sciences (NCATS), 2011).
In all, about 2,300 compounds went through this assay and about 1,200 (52%) were called active. Inconclusive results (about 34%) are left out. Calls follow the shape of the dose curve; as a rule, active = well fitted inhibition curve with a large enough effect; inconclusive = small, poorly fitted or top-dose-only effect, or effect the other way; inactive = no such curve, though single readings can be large or run the other way. The set was probably picked from earlier hits. Some of the results follow.
Potency is read from the fitted curve at half-maximal effect.

Experiment: Confirmation screen for delayed death inhibitors of the malarial parasite plastid, 48 hour incubation; also: nearly all actives have a fitted effect of over 65% in size
Details: P. falciparum-infected erythrocytes, luciferase growth; series mostly up to 28.7 µM
In short: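 Erythrocytes infected with luciferase-expressing P. falciparum (2% hematocrit, 0.1% parasitemia) incubated with compounds 48 hours at 37 C, 5% CO2, in RPMI/Albumax. Growth inhibition scored as reduced luminescence after detection reagent.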
In the case of CC(C)/C=C/CN1CCN(CCCc2ccccc2)C(CCO)C1 (stereo unspecified), the Potency is reported as 12.6 µM (active). For Cc1ccccc1C(=O)Nc1ccc2c(c1)CCCN2C(=O)c1cccs1, the Potency was 12.6 µM (active). For Cc1cccc(C)c1N1CCN(C(=O)c2ccc3c(c2)OCO3)CC1, the Potency was 15.8 µM (active). For COc1ccc(CN2CCC(Oc3ccc(C(=O)NCc4ccccn4)cc3)CC2)c(F)c1, the Potency was 12.6 µM (active). For Cc1ccc(-c2nn(C(C)(C)C)c3ncnc(N)c23)cc1, the Potency was 5.62 µM (active). With S=c1[nH]nc(-c2ccccn2)n1/N=C/c1ccc(-c2ccccc2Br)o1 the Potency was “inactive”. In the case of Cc1onc(-c2c(F)cccc2Cl)c1C(=O)N1CCCCC1, the Potency is reported as “inactive”. With O=C(N/N=C/c1ccccn1)c1cc([N+](=O)[O-])cc([N+](=O)[O-])c1 the Potency was 10 µM (active). With CCCc1c(NC(=O)Nc2ccc(F)cc2)cnn1-c1ccc(Cl)cc1 the Potency was 12.6 µM (active). With COc1cccc2sc(Nc3nnc(-c4ccccc4Cl)o3)nc12 the Potency was 12.6 µM (active). For Cc1c(Cc2ccccc2)c(=O)oc2cc(OC(C)C(=O)NCC3CCC(C(=O)O)CC3)c(Cl)cc12 (stereo unspecified), the Potency was 12.6 µM (active). For CCOC(=O)CSc1nc2sc3c(c2c(=O)n1C1CCCCC1)CCN(C)C3, the Potency was 3.16 µM (active). With Cc1ccc(S(=O)(=O)N(Cc2ccccc2)c2ccccc2C(=O)Nc2ccccc2C(=O)NCc2ccco2)cc1 the Potency was 2.51 µM (active). In the case of CC(C)N=C(NS(=O)(=O)c1ccccc1)C(Cl)(Cl)Cl, the Potency is reported as 5.01 µM (active). With OC1(c2cccs2)CN(c2ccc(Cl)cc2)C2=[N+]1CCCC2 (stereo unspecified) the Potency was 10 µM (active). In the case of COc1ccccc1CN1CCCC(CN(CCN(C)C)C(=O)c2ccc(C)cc2)C1 (stereo unspecified), the Potency is reported as 15.8 µM (active). For CCOC(=O)C1(CCc2ccccc2)CCN(Cc2ccccn2)CC1, the Potency was 4.47 µM (active). In the case of CC[C@@H](C(=O)[C@@H](C)[C@@H](O)[C@H](C)CCc1ccc(C)c(O)c1C(=O)O)[C@H]1O[C@](CC)([C@H]2CC[C@](O)(CC)[C@H](C)O2)C[C@@H]1C, the Potency is reported as 0.708 µM (active). With CC(C)NC(=O)NC(=O)COC(=O)c1ccccc1Oc1ccccc1 the Potency was “inactive”. In the case of CCOC(=O)c1c(C)c(-c2ccccc2)n(CC(=O)NCCCN(CC)CC)c1C, the Potency is reported as 12.6 µM (active). With COc1ccc(/C=N/NC(=O)c2cc(-c3ccccc3OC(C)C)nc3ccccc23)cc1CN1CCOCC1 the Potency was “inactive”. With O=C(CCl)Nc1c2c(nn1-c1ccccc1)CSC2 the Potency was 2.51 µM (active). With O=C(NC1CCCC1)C1CC(=O)N(CCc2ccccc2)C1 (stereo unspecified) the Potency was “inactive”. In the case of COc1ccc(C(=O)CSc2nnc(C3CCCCC3)n2N)c(OC)c1, the Potency is reported as 8.91 µM (active). In the case of CN1CCN(C(=O)CCN2C(=O)/C(=C/c3cccc(Br)c3)SC2=S)CC1, the Potency is reported as 11.2 µM (active). With CC1CCN(C(=O)C2CCCN(c3ncnc4c3nc3n4CCCCC3)C2)CC1 (stereo unspecified) the Potency was 14.1 µM (active). For O=C(Nc1ccccc1)C1=C[C@@H](C2CCCCC2)C[C@@H](OCc2ccc(CO)cc2)O1, the Potency was 11.2 µM (active). In the case of O=C(N/N=C(\CC(=O)c1cccs1)C(F)(F)F)c1ccncc1, the Potency is reported as “inactive”. In the case of COc1ccc2[nH]c3c(NCCC4=CCCCC4)ncnc3c2c1, the Potency is reported as 5.62 µM (active). In the case of O=C(CCl)Nc1ccc(S(=O)(=O)Nc2nccs2)cc1, the Potency is reported as 2.24 µM (active). With C=CCN(c1ccccc1)S(=O)(=O)c1cccc(C(=O)N2CC(C)CC(C)C2)c1 (stereo unspecified) the Potency was 14.1 µM (active). In the case of COc1ccc(C)cc1NC(=O)C(Sc1nnc(Nc2cc(C)ccc2OC)s1)c1ccccc1 (stereo unspecified), the Potency is reported as 14.1 µM (active). In the case of O=C(Cc1cn2ccsc2n1)Nc1nc2c(s1)CCCC2, the Potency is reported as “inactive”. With O=C(CCl)NCCN1C(=O)S/C(=C\c2cccnc2)C1=O the Potency was 7.94 µM (active). With Cc1nn(-c2ccccc2)c(N2CCCC2)c1/C=N/NC(=O)c1ccccc1O the Potency was 5.01 µM (active). In the case of Cc1oc(-c2ccccc2Cl)nc1Cn1cccc1C1=NC(c2ccccc2)CO1 (stereo unspecified), the Potency is reported as 12.6 µM (active). For CCOC(=O)c1cnc2c(C)c(Cl)ccc2c1NCCCN1CCOCC1, the Potency was 14.1 µM (active). With O=C1Nc2ccccc2/C1=C/C(=O)c1cccs1 the Potency was “inactive”. For CC1CCN(c2ccc3nnc(CCC(=O)N4CCN(c5ccccc5F)CC4)n3n2)CC1, the Potency was 10 µM (active). In the case of CC(NC(=O)Nc1ccc(Cl)cc1)c1ccc2c(c1)OCO2 (stereo unspecified), the Potency is reported as “inactive”. For Cc1nn(C(C)C(=O)Nc2ccccc2Cl)c(=O)c2nn(-c3ccccc3)c(C)c12 (stereo unspecified), the Potency was 14.1 µM (active). For Cc1nn2c(Nc3ccccc3)c3c(nc2c1-c1ccccc1)CCC3, the Potency was 15.8 µM (active). For CC(C)NS(=O)(=O)c1ccc(NC(=S)NC(=O)c2ccc(-c3ccccc3)cc2)cc1, the Potency was 5.01 µM (active). With CCOc1ccc(N(C)C(=O)CCc2nnc3ccc(N4CCCCC4)nn23)cc1 the Potency was 11.2 µM (active). In the case of CCCC(=O)N1CCN(c2ccc(NC(=O)c3ccc([N+](=O)[O-])o3)cc2Cl)CC1, the Potency is reported as 11.2 µM (active). For Cc1cc(=O)n2nc(N3CCC(C(=O)NCCc4ccc(Cl)cc4)CC3)sc2n1, the Potency was 12.6 µM (active). For CN1C(=O)Cc2cc(S(=O)(=O)N3CCN(c4cccc(C(F)(F)F)c4)CC3)ccc21, the Potency was 11.2 µM (active). With COC(=O)CSc1nc2c(c(-c3ccco3)c1C#N)CCCC2 the Potency was 12.6 µM (active). For Cc1ccccc1C(=O)N1CCN(c2ccc(NC(=O)c3ccc([N+](=O)[O-])o3)cc2)CC1, the Potency was 10 µM (active). With CCN(CC)S(=O)(=O)c1ccc(C2=NOC3(C2)N(C)c2ccccc2C3(C)C)cc1 (stereo unspecified) the Potency was 12.6 µM (active). In the case of CC(=O)/C=C/c1ccccc1Oc1c(F)c(F)nc(F)c1F, the Potency is reported as 10 µM (active). For O=C(O)CCNS(=O)(=O)c1cccc(Br)c1, the Potency was “inactive”. With Nc1ccc(-c2c3ccc(=O)cc-3oc3cc(O)ccc23)c(C(=O)O)c1 the Potency was “inactive”. In the case of O=S(=O)(c1ccc(Cl)c(Cl)c1)c1snnc1-c1ccccc1, the Potency is reported as 12.6 µM (active). In the case of CC(=O)c1ccc(NC(=O)C2Cc3ccccc3CN2C(=O)c2ccccc2)cc1 (stereo unspecified), the Potency is reported as 14.1 µM (active). For C=CCN=c1scc(-c2ccc(F)cc2)n1/N=C/c1ccccn1, the Potency was 6.31 µM (active). With COc1ccc(CNS(=O)(=O)c2ccc3c(c2)N(C(C)=O)CC(C)S3)cc1 (stereo unspecified) the Potency was 12.6 µM (active). For C=CCc1cccc(CNc2ccc(Br)cc2)c1O, the Potency was 3.98 µM (active). In the case of O=C(NC1CCCCC1)C(c1ccncc1)N(Cc1ccccc1)C(=O)c1ccc(-c2ccccc2)[nH]1 (stereo unspecified), the Potency is reported as 4.47 µM (active). For Cc1ccc(N2C(=O)N3[C@H](c4ccc(F)cc4)[C@@H]4C(=O)N(C5CCCCC5)C(=O)[C@@H]4[C@]3(Cc3ccccc3)C2=O)cc1, the Potency was 5.62 µM (active). In the case of Cc1c(CC(=O)N2C[C@H]3C[C@@H](C2)c2cccc(=O)n2C3)c(=O)oc2cc3occ(C(C)(C)C)c3cc12, the Potency is reported as 12.6 µM (active). In the case of COC(=O)C(=Cc1ccccc1[N+](=O)[O-])C(=O)OC, the Potency is reported as 4.47 µM (active). For O=C(c1cc(COc2cccc(C(F)(F)F)c2)on1)N1CCC(Oc2cccnc2)CC1, the Potency was 12.6 µM (active). In the case of Nc1[nH]nc2nc(NCc3ccccc3)c3c(c12)CCN(Cc1ccccc1)C3, the Potency is reported as 15.8 µM (active). With CCOC(=O)C1CCN(C(=O)C(=O)Nc2ccc3nc4n(c(=O)c3c2)CCCCC4)CC1 the Potency was 14.1 µM (active). With COc1cc(OC)c(OC)cc1CN1CCN(C(=O)c2cccc3ccccc23)CC1 the Potency was 12.6 µM (active). For CC1(C)COC(/C=C/c2cccc([N+](=O)[O-])c2)=N1, the Potency was 14.1 µM (active). In the case of CCC(=O)NC(=S)Nc1ccc(NC(=O)c2ccc(C)c([N+](=O)[O-])c2)cc1, the Potency is reported as 14.1 µM (active). In the case of Cn1c(=O)c(=O)n(C)c2cc(N3CCCCC3)c(NS(=O)(=O)c3ccc(Br)cc3)cc21, the Potency is reported as 11.2 µM (active). For Cc1ccc(NC(=O)CN(C)C(=O)c2cccc(S(=O)(=O)NCc3ccco3)c2)cc1, the Potency was “inactive”. In the case of Cc1ccc(/C=C/c2ccc(N(C)C)cc2)[n+](C)c1, the Potency is reported as 1.26 µM (active). For COc1cccc2cc(C(=O)NCc3ccc(Cl)cc3)c(=N)oc12, the Potency was “inactive”. In the case of CC(C)C[C@H](NC(=O)c1nc[nH]c1C(=O)N(C)Cc1ccccc1)C(=O)OC(C)(C)C, the Potency is reported as 11.2 µM (active). With C=CCNC(=O)c1onc(CSc2ccc(C)c(C)c2)c1C(=O)O the Potency was “inactive”. In the case of O=C(O)CCCCCNc1nc(-c2ccccc2)nc2ccccc12, the Potency is reported as 12.6 µM (active). With CCN(CC)C(=O)C1CCCN(C(=O)c2cc(COc3ccc4ncccc4c3)on2)C1 (stereo unspecified) the Potency was 11.2 µM (active). In the case of CC(C)CC1c2[nH]c3ccccc3c2CCN1CCCn1cccn1 (stereo unspecified), the Potency is reported as 12.6 µM (active). For CCOC(=O)C1CCCN(C(=O)c2cc3cc4ccc(OC)cc4nc3o2)C1 (stereo unspecified), the Potency was 11.2 µM (active). With Cc1ccc(OCC(=O)Nn2cnnc2)c(Br)c1 the Potency was “inactive”. In the case of CCN(CC(=O)Nc1ccc(S(=O)(=O)N2CCOCC2)cc1)Cc1ccccc1, the Potency is reported as 12.6 µM (active). In the case of OC(c1cc(-c2ccc(Cl)cc2)nc2ccccc12)C1CCCCN1 (stereo unspecified), the Potency is reported as 0.282 µM (active). With O=C(COC(=O)C1C2CC3OC(=O)C1C3C2)Nc1ccccc1 (stereo unspecified) the Potency was “inactive”. With COc1ccc(OC)c(CNC(=O)c2ccc(C)c(NC(=O)C3=C(C)OCCS3)c2)c1 the Potency was 12.6 µM (active). In the case of Cc1c(OCC(=O)NCc2cccnc2)ccc2c3c(c(=O)oc12)CCC3, the Potency is reported as “inactive”. For Cc1ccc[n+](CC(=O)Nc2ccc(C)c(C)c2)c1, the Potency was 14.1 µM (active). In the case of CCC(C)[C@@H](NC(=O)OC(C)(C)C)c1nnc(S(=O)(=O)Cc2cccc(C)c2)o1 (stereo partly specified), the Potency is reported as 14.1 µM (active). For CCOc1ccc(CCn2c(-c3ccco3)nc3ccccc3c2=O)cc1OCC, the Potency was 10 µM (active). In the case of CCN(CC)c1ccc(/C=C/c2cccc[n+]2C)c(OC)c1, the Potency is reported as 1.12 µM (active). In the case of CC(C)N1C/C(=C/c2ccsc2)C(=O)/C(=C/c2ccsc2)C1, the Potency is reported as 5.01 µM (active). In the case of C=CCNC(=O)c1onc(CSc2ccc(F)c(F)c2)c1C(=O)O, the Potency is reported as “inactive”. With COc1ccc(/C=C2\N=C(SC)N(c3ccccc3OC)C2=O)cc1 the Potency was 14.1 µM (active).
